Experimental findings from PubChem BioAssay (NCI) are described below.

About 83,000 compounds went through this panel and 20% of them were active in at least one assay; those are over-represented in the sample as a whole.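 Plates (96-well) were seeded with cells, treated with compound at one concentration, and incubated for 48 hours before percent growth was determined.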 Unmarked numbers belong to inactive results. The source made the active and inactive calls. Rule for the calls: active = growth percent below 10; inactive = the rest.

Some test systems named below: NCI-H23 lung; NCI-H226 lung; NCI-H322M lung; HOP-62 NSCLC; NCI-H460 lung; HOP-92 NSCLC; NCI-H522 lung; A549/ATCC NSCLC; 786-0 renal; COLO 205 colon; DU-145 prostate; K-562 leukemia; MALME-3M melanoma; MDA-MB-231 breast; RXF 393 renal; SF-268 CNS; SF-295 CNS; SF-539 CNS; UACC-257 melanoma; M14 melanoma.
Holding throughout (experiment): NCI-60 one-dose screen, 48 h (100 = growth as untreated, 0 = no growth, -100 = all killed)
Holding throughout (details): 10 µM unless noted

Consider `N#C/C(=C\c1ccc(Br)cc1)n1nnc2cccc(F)c21`, for which the growth with NCI-H23 lung is 23.8%; in the assay with NCI-H226 lung it was 41.9%; in the assay with NCI-H322M lung, 32.3%; in the assay on HOP-62 NSCLC it was 40%; with NCI-H460 lung, -47% (active); in the assay with HOP-92 NSCLC it was -23.7% (active). The growth in the assay on NCI-H522 lung was 18.4%; in the assay with A549/ATCC NSCLC, 20.9%; in the assay on 786-0 renal, 11.2%; in the assay with COLO 205 colon, -12.5% (active); in the assay with DU-145 prostate, 0.426% (active); in the assay with K-562 leukemia, 12.7%. Moreover, the growth in the assay with MALME-3M melanoma is 37.7%; with MDA-MB-231 breast, -1.07% (active); in the assay with RXF 393 renal, -23.6% (active); in the assay on SF-268 CNS it was 24.4%; in the assay with SF-295 CNS, 55.4%; in the assay with SF-539 CNS, 1.06% (active). Further, the growth is 37.3% with UACC-257 melanoma and 10.9% in the assay with M14 melanoma.

Regarding `Cc1ccc(Nc2cc(=S)nc(N)[nH]2)cc1C`, the growth in the assay on NCI-H23 lung is 90.8%; with NCI-H226 lung, 97.1%; in the assay on NCI-H322M lung, 98.1%; in the assay on HOP-62 NSCLC it was 89.3%; with NCI-H460 lung, 103%; with HOP-92 NSCLC, 75.7%. The growth in the assay on NCI-H522 lung was 91.1%; in the assay with A549/ATCC NSCLC, 99.9%; with 786-0 renal it was 98.9%; in the assay with COLO 205 colon it was 112%; with DU-145 prostate, 102%; in the assay on K-562 leukemia, 92.9%. The growth is 100% with MALME-3M melanoma; 80.6% in the assay with MDA-MB-231 breast; 107% with RXF 393 renal; 100% in the assay with SF-268 CNS; 98.6% with SF-295 CNS; 96.4% in the assay on SF-539 CNS. The growth with UACC-257 melanoma was 103%.

Turning to `CS(=O)(=O)OCCN(CCOS(C)(=O)=O)c1ccc(/C=N/Nc2ccc([N+](=O)[O-])cc2[N+](=O)[O-])cc1`, the growth was 73.6% with NCI-H23 lung; 81.4% in the assay on NCI-H226 lung; 94.5% in the assay with NCI-H322M lung; 92.8% in the assay with HOP-62 NSCLC; 37.5% in the assay with NCI-H460 lung; 71.8% in the assay with HOP-92 NSCLC. Further, the growth was 91.5% in the assay on NCI-H522 lung; 80.8% with A549/ATCC NSCLC; 101% in the assay on 786-0 renal; 90% in the assay on COLO 205 colon; 99.7% in the assay with DU-145 prostate; 102% with K-562 leukemia. Also, the growth in the assay on MALME-3M melanoma was 86.8%; with MDA-MB-231 breast it was 71.6%; in the assay on RXF 393 renal, 102%; in the assay with SF-268 CNS, 94.1%; with SF-295 CNS, 79.2%; in the assay on SF-539 CNS, 80.5%. The growth with UACC-257 melanoma was 96.9%; in the assay on M14 melanoma, 99.3%.

Take `CC(C)(C#N)N1CCN(c2ccccc2Cl)CC1`: the growth in the assay with NCI-H23 lung is 98.8%; in the assay with NCI-H226 lung it was 103%; in the assay with NCI-H322M lung, 94.8%; in the assay on HOP-62 NSCLC, 102%; with NCI-H460 lung, 104%; in the assay on HOP-92 NSCLC, 98%. Moreover, the growth is 90.9% in the assay on NCI-H522 lung; 95.1% with A549/ATCC NSCLC; 97.9% in the assay with 786-0 renal; 113% in the assay on COLO 205 colon; 105% with DU-145 prostate; 96.4% in the assay on K-562 leukemia. Also, the growth in the assay with MALME-3M melanoma was 91.2%; in the assay with MDA-MB-231 breast it was 110%; in the assay on RXF 393 renal, 118%; in the assay on SF-268 CNS, 101%; with SF-295 CNS, 97.2%; in the assay with SF-539 CNS, 96.8%. Also, the growth in the assay on UACC-257 melanoma was 92.1%.

On to `NC(=S)N/N=C/c1ccc(OC(=O)COc2cc(Cl)c(Cl)cc2Cl)cn1`, for which the growth was 28.1% in the assay on NCI-H23 lung; 84.6% in the assay on NCI-H226 lung; 57.2% in the assay on NCI-H322M lung; 85.6% in the assay on HOP-62 NSCLC; 79.9% with NCI-H460 lung; 48.6% in the assay with HOP-92 NSCLC. Besides, the growth in the assay on NCI-H522 lung is 23.8%; in the assay on A549/ATCC NSCLC, 107%; with 786-0 renal, 19.9%; in the assay on COLO 205 colon, 117%; in the assay with DU-145 prostate it was 36.4%; with K-562 leukemia, 48.6%. Also, the growth in the assay on MALME-3M melanoma is 75.7%; in the assay on MDA-MB-231 breast, 82.6%; with RXF 393 renal it was 50.1%; in the assay with SF-268 CNS, 41.2%; in the assay on SF-295 CNS it was 134%; in the assay on SF-539 CNS, 29.5%. Further, the growth in the assay with UACC-257 melanoma was 78.9%.

As for `O=C(Nc1nc(-c2ccccc2Cl)cs1)c1cc(-c2ccccc2)nc2ccc(Cl)cc12`, the growth in the assay with NCI-H23 lung was 51.3%; with NCI-H226 lung it was 74.3%; with NCI-H322M lung, 93.8%; with HOP-62 NSCLC it was 84.6%; with NCI-H460 lung it was 102%; with HOP-92 NSCLC, 42.8%. The growth was 78.6% in the assay with NCI-H522 lung; 99.7% in the assay with A549/ATCC NSCLC; 89.4% in the assay on 786-0 renal; 87.6% with COLO 205 colon; 77.8% in the assay with DU-145 prostate; 25.2% in the assay with K-562 leukemia. The growth in the assay on MALME-3M melanoma is 63.9%; in the assay on MDA-MB-231 breast, 46.8%; with RXF 393 renal it was 87.2%; in the assay on SF-268 CNS, 44.7%; with SF-295 CNS it was 81.1%; in the assay on SF-539 CNS, -7.04% (active). Also, the growth in the assay with UACC-257 melanoma is 84.6%; in the assay on M14 melanoma, 4.1% (active).

On to `COc1cc2nc(-c3ccc(C(F)(F)F)cc3)cc(OCCN3CCCC3)c2cc1OC`, for which the growth in the assay on NCI-H23 lung was 80.9%; in the assay with NCI-H226 lung, 82.7%; in the assay with NCI-H322M lung, 88.9%; in the assay on HOP-62 NSCLC, 83.6%; in the assay with NCI-H460 lung, 68.1%; in the assay on HOP-92 NSCLC, 60.7%. The growth in the assay on NCI-H522 lung is 95.7%; in the assay on A549/ATCC NSCLC it was 93.5%; in the assay on 786-0 renal, 76.4%; with COLO 205 colon it was 77.9%; in the assay with DU-145 prostate, 84.1%; with K-562 leukemia it was 47.4%. The growth in the assay on MALME-3M melanoma is 85.8%; in the assay on MDA-MB-231 breast, 74.6%; in the assay with RXF 393 renal it was 65.4%; in the assay with SF-268 CNS, 81%; in the assay with SF-295 CNS it was 83%; in the assay on SF-539 CNS it was 81.1%. Also, the growth with UACC-257 melanoma was 68.9%; in the assay with M14 melanoma it was 4.5% (active).

In the case of `COc1cc2c(cc1[N+](=O)[O-])-c1ccc([N+](=O)[O-])cc1/C2=N/NC(N)=S`, the growth is 71.5% in the assay on NCI-H23 lung; 62.6% in the assay on NCI-H226 lung; 93.9% in the assay with NCI-H322M lung; 99.9% in the assay on HOP-62 NSCLC; 29.6% in the assay with NCI-H460 lung; 78.3% in the assay with HOP-92 NSCLC. The growth with NCI-H522 lung was 35.5%; with A549/ATCC NSCLC, 69.2%; in the assay with 786-0 renal it was 70.6%; with COLO 205 colon it was 66.7%; in the assay with DU-145 prostate it was 79%; in the assay with K-562 leukemia it was 59.9%. Moreover, the growth in the assay on MALME-3M melanoma is 93.7%; in the assay with MDA-MB-231 breast, 74.4%; with RXF 393 renal it was 68.2%; in the assay on SF-268 CNS it was 73.9%; in the assay with SF-295 CNS, 43.6%; with SF-539 CNS, 73%. The growth is 75.5% in the assay on UACC-257 melanoma and 82.8% in the assay with M14 melanoma.
